From PubChem BioAssay AID651660 (Broad Institute, 2012)
Where “and” joins values, the source holds several entries; their conditions need not be identical. Equal values may be shown once. Screen size: about 1,900 compounds; about 15 (0.8%) were called active. This is one part of a sample in which actives are shown more often than they occur. Unmarked numbers belong to inactive results.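 The calls were made as follows: active = every replicate shows at least 50% inhibition; inconclusive = mean inhibition at least 50% but some replicate below; inactive = the rest.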

Molecular target: DNA repair protein RAD52 homolog (Homo sapiens) (UniProt P43351)
Sequence (P43351 whole entry, looked up): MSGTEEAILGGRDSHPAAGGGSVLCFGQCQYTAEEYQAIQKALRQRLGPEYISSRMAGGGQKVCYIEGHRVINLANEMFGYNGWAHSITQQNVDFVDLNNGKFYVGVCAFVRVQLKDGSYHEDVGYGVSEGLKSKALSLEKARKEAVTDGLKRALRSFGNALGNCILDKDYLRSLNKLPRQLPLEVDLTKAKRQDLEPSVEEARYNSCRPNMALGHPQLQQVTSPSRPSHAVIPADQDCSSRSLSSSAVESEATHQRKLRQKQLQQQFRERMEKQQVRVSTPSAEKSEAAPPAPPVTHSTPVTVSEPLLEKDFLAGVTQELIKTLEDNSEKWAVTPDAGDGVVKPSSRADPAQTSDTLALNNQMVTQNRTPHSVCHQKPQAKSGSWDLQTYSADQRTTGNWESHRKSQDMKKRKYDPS
Assay: RAD52 ssDNA annealing inhibitors, primary screen, biochemical, FRET, single point (AID 651660);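 also: 0% = median of neutral control wells and 100% = median of positive control wells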
Conditions: Recombinant RAD52 ssDNA annealing, FRET fluorescence, 30 min; at 18.7 µM; stronger effect = higher value

Compound	inhibition
Cc1cccc(Nc2ccccc2C(=O)O)c1C	-13.3%
OCCN(CCO)c1ccc2ccccc2c1	-0.71%
COc1ccccc1N=CC1=C(O)CC(c2ccccc2)CC1=O (stereo not drawn)	-25.4%
CCOc1ccc(NC2OC(C)C(O)C(O)C2O)c([N+](=O)[O-])c1 (stereo not drawn)	-2.79%
COc1ccc(Br)cc1C(=O)Nc1ccc(C(=O)O)cc1	-5.54%
CCC1CCc2c(sc(NC(=O)c3cccnc3)c2C(N)=O)C1 (stereo not drawn)	-5.46%
C=C(C)COc1ccc(-c2n[nH]c(C)c2-c2ccc(OC)cc2)c(O)c1	17.8%
COc1ccc2[nH]c(CN3CCN(CC(C)C)C(CCO)C3)c(C)c2c1 (stereo not drawn)	-14.8%
OCCOCCN1CCN(C(c2ccccc2)c2ccc(Cl)cc2)CC1 (stereo not drawn)	7.68%
CN(Cc1ccccc1)CC(O)COc1ccc(CNCc2cccnc2)cc1 (stereo not drawn)	25.5%
CCC(=O)Oc1ccc(/C(CC)=C(\CC)c2ccc(OC(=O)CC)cc2)cc1	-4.46%
C/C(=N\N=C1\NC(=O)C(CC(=O)Nc2ccc(Cl)cc2)S1)c1ccco1 (stereo not drawn)	-15.6%
CCN(CC)CCCNC(=O)C1c2ccccc2Oc2ccccc21	4.59%
O=C(/C=C/c1c[nH]c2ccccc12)c1cccc2ccccc12	-25.7%
O=C(CCCCCCCC(=O)c1ccccc1)c1ccccc1	2.66%
CCn1c(O)c(/C=C2\C=Nc3ccccc32)sc1=O	8.58%
O=C(CS(=O)(=O)c1ccccc1)c1ccc2c(c1)OCCO2	-0.895%
Cc1ccc(C2CC(=O)C(C=NCCN3CCN(C(=S)Nc4ccccc4)CC3)=C(O)C2)cc1 (stereo not drawn)	4.06%
COc1ccc(-c2noc(-c3ccccc3-c3ccccc3)n2)cc1	2.09%
CC12CN3CC(C)(CN(C1)C3c1ccc(Br)cc1O)C2 (stereo not drawn)	-9.4%
COc1cccc(-n2cc(CNCc3c(C(=O)N(C)C)nc4ccc(Cl)cn34)cn2)c1	-5.77%
CC(NC(=O)OCc1ccccc1)C(=O)N1CC(O)CC1C(=O)O (stereo not drawn)	-5.77%
COc1ccc(-c2coc3c(CN4CCOCC4)c(O)ccc3c2=O)cc1	7.99%

Compound	inhibition
CCc1cccc(OC2OC(CO)C(O)C(O)C2NC(C)=O)c1 (stereo not drawn)	-3.23%
COC(=O)c1cc(OC)c(OC)c(OC)c1[N+](=O)[O-]	-11.8%
Cn1c2ccc(CC(=O)O)cc2c2cc(CC(=O)O)ccc21	-173%
COc1ccc(-c2nc(C)c(C(C)=O)n2O)cc1OC	-4.44%
CCOC(=O)c1cnc2ccc(C(=O)OC)cc2c1Nc1ccc2c(c1)OCCO2	0.862%
CCc1oc2ccccc2c1C(=O)c1cc(Br)c(O)c(Br)c1	-13.4%
Cc1ccc(C2CC(=O)C(C=NCCN3CCN(CC(=O)Nc4cc(C)cc(C)c4)CC3)=C(O)C2)cc1 (stereo not drawn)	-3.07%
CC(=O)C1=C(O)C(=O)N(Cc2cccnc2)C1c1ccc(C(C)C)cc1 (stereo not drawn)	0.222%
CN1CCc2c(n(CC(O)CN(CCO)CCO)c3ccccc23)C1=O (stereo not drawn)	11.3%
Cc1ccc2c(c1)C(O)(C1COC(C)(C)CC1=O)C(=O)N2C (stereo not drawn)	-1%
COc1cc(COc2ccc3c(C)c(Cc4ccccc4)c(=O)oc3c2)cc(OC)c1OC	-0.647%
CN(C)CCCN1c2ccccc2Sc2ccc(C(F)(F)F)cc21	29.1%
OC12CCCCC1C(c1ccc3c(c1)OCO3)N(Cc1cccc(F)c1)CC2 (stereo not drawn)	-0.832%
CN(C)CCOc1ccccc1Cc1ccccc1	1.84%
CC(C)COCC1CC2(CC(C)(c3csc(N)n3)OC2=O)C(=O)O1 (stereo not drawn)	-11.3%
COc1cccc(=O)c2c(C)n(CC(=O)c3ccccc3)c(C)c12	-138%
CN1CC2CCCC3(C1)C(=O)NC1(CCCCC1)N=C23 (stereo not drawn)	-2.27%
O=C(CS(=O)(=O)Cc1ccccc1)NCc1ccc2c(c1)OCO2	1.08%
CC(C)OC(=O)C1C2C=CC3(CN(CC4CCCO4)C(=O)C13)O2 (stereo not drawn)	-7.36%
CC(=O)C1=C(Nc2ccc(C)cc2)CC(C)(O)C(C(C)=O)C1c1ccco1 (stereo not drawn)	-76.2%
Cc1ccc2nc(N=C(N)N)nc(C)c2c1	66.7% (active)
COc1ccc(CNCCC(c2ccc(F)cc2)c2ccc(OC(C)C)cc2)cc1OC (stereo not drawn)	57.6% (active)
Nc1ncnc2c1ncn2C1OC(CO)C(O)C1O (stereo not drawn)	-0.087%

Compound	inhibition
CC(=O)c1cccc2c(O)c(C3=Nc4ccccc4C3=O)[nH]c12	-6.23%
OCCN(Cc1nc(-c2ccc3c(c2)OCO3)no1)Cc1cccs1	2.4%
Nc1ccc2[nH]ncc2c1	59.5% (active)
O=C(OCC1OC2OC3(CCCCC3)OC2C2OC3(CCCCC3)OC12)c1ccccc1 (stereo not drawn)	-6.56%
CC(C)CC(NC(=O)CNC(=O)C1O[C@@H]2OC(C)(C)O[C@@H]2[C@H]2OC(C)(C)O[C@@H]12)C(=O)O (stereo partly drawn)	-7%
OCCN1CCN(CCCN2c3ccccc3Sc3ccc(C(F)(F)F)cc32)CC1	65.2% (active)
S=C(NCCOCCOCCNC(=S)Nc1ccccc1)Nc1ccccc1	4.23%
CC(=O)C1=C(NC(=O)c2ccc(C(F)(F)F)cc2)C[C@@H]2[C@H]1C2(C)C	4.2%
Cc1nc(NCc2ccco2)c(C#N)c2c1COC(C)(C)C2	-36.8%
COc1ccc(CNC(=O)C2CCN(C(=O)[C@@H](CC(C)C)NC(=O)OC(C)(C)C)CC2)cc1	2.06%
CCOC(=O)c1cnc2ccccc2c1NCCO	10.9%
CC(=O)N(CCC1(C(C)C)CCOC(C)(C)C1)Cc1ccco1 (stereo not drawn)	-19%
NC(=O)[C@@H]1[C@@H]2C(=O)N(c3ccc(F)cc3)C(=O)[C@@H]2[C@H]2C=Cc3ccccc3N21	-124%
Cc1nc2cc3ccccc3cc2c(=O)[nH]1	-5.13%
COc1cc(C2NCCc3c2[nH]c2ccccc32)ccc1OC(C)C (stereo not drawn)	1.55%
CN(C)CCCN1c2ccccc2CCc2ccc(Cl)cc21	16%
COCCCNc1nc2c([nH]1)c(=O)[nH]c(=O)n2C	-1.14%
CCc1cc(/C(Cc2ccccn2)=N\O)c(O)cc1O	-33.7%
CN1C(=O)NC(c2ccc(O)cc2)C2=C1CN(c1cccc3ccccc13)C2=O (stereo not drawn)	-2.34%
O=C(O)c1ccc(-c2ccc(O)c(F)c2)cc1	-3.36%
C[C@]12CC[C@@H]3c4ccc(O)cc4CC[C@H]3[C@@H]1C[C@@H](O)[C@@H]2O[C@@H]1O[C@H](C(=O)O)[C@@H](O)[C@H](O)[C@H]1O	5.26%
COC(=O)c1cc(-c2c(C)oc3cc(OC)ccc3c2=O)c(C)o1	2.67%
CC(=O)N(CCC(Cc1ccccc1)c1ccco1)Cc1ccco1 (stereo not drawn)	-17.2%

Compound	inhibition
COc1ccc(CN(CCC(c2ccccc2)c2ccc(OC(C)C)cc2)C(=O)CCl)cc1OC (stereo not drawn)	28.8%
CCOC(=O)c1ccc2[nH]c(C)c(CCC(C)=O)c(=O)c2c1	0.469%
O=C(CSCc1ccccc1)NCCCN1CCOCC1	7.56%
CN1CCN(CCCN2c3ccccc3Sc3ccc(C(F)(F)F)cc32)CC1	67.4% (active)
Cc1ccc2c(ccc(=S)n2C)c1	-5.88%
CCN(Cc1cnn(C)c1)Cc1nc(C(c2ccccc2)c2ccccc2)no1	1.94%
CC/C(=C(\c1ccc(O)cc1)c1ccc(OCCN(C)C)cc1)c1ccccc1	76% (active)
O=C(NCCCCCc1nc2ccccc2[nH]1)c1ccccc1Cl	-0.634%
CN(C)CCCN1c2ccccc2Sc2ccc(Cl)cc21	68.5% (active)
CC1(C)CC(NCc2ccccc2)CCO1 (stereo not drawn)	-6.22%
COc1ccc(C(CC(=O)N2CCOCC2)C(C)C)cc1 (stereo not drawn)	4.92%
CC(C)c1ccccc1OCCNC(=S)NC(=O)c1cccnc1	-11.8%
Nc1cccc2nc3ccccc3cc12	99.5% (active)
CC(C)c1ccc(NC(=O)CNS(=O)(=O)c2ccc(F)cc2)cc1	3.93%
COc1cc2cc(C(=O)O)n(C)c2c(OC)c1OC	-3.98%
COc1ccc2c(C=O)cn(C)c2c1	-1.85%
CN(C)CCCN1c2ccccc2Sc2ccccc21	7.51%
COC1(C)CC2C(CC1OC(=O)c1cc([N+](=O)[O-])cc([N+](=O)[O-])c1)C2(C)C (stereo not drawn)	2.54%
COc1ccccc1OS(=O)(=O)c1ccc(NC(C)=O)cc1	3.22%
CCCCOc1cc(C(=O)NCCN(CC)CC)c2ccccc2n1	8.91% and -1.38%
COc1cccc2c1C(=O)O/C2=C/c1ccc2c(c1)OCO2	-3.05%
CCC(C)NCCOCCOc1ccc(Cl)cc1Br (stereo not drawn)	9.51%
CC(C)CC(NC(=O)c1cccc(Cl)c1)C(=O)O (stereo not drawn)	-8.58%

Compound	inhibition
O=C(CNC(=O)OCc1ccccc1)NC1CCCCCC1	0.625%
Nc1c2c(nc3ccccc13)CCCC2	18.1%
Cc1ccc2c(c1)c1c3n2CCCN(Cc2ccccc2)C3CCC1 (stereo not drawn)	3.99%
CCN(Cc1ccncc1)Cc1nc(Cc2ccccc2Cl)no1	-13.8%
COc1ccc(C2C3=C(CC(C)(C)CC3=O)N(C)C3=C2C(=O)CC(C)(C)C3)cc1	-13.9%
NC(N)=N/N=C/c1cccc(Cl)c1Cl	18.4%
COc1cc(CO)ccc1OCc1nnnn1-c1ccc(C)cc1	5.41%
COC(=O)c1ccc(OCCCCN2CC(C)OC(C)C2)cc1 (stereo not drawn)	-1.97%
CCC(=O)Oc1ccc(C(=O)Nc2ccc([N+](=O)[O-])cc2)cc1	3.79%
Cc1oc2cc(O)cc(O)c2c(=O)c1-c1ccc2c(c1)OCCCO2	3.6%
CC[C@H](CO)NCCN[C@H](CC)CO	-5.2%
COc1ccc2c(c1)[N+](C)(C)C(C)(C)C=C2C	2.05%
COC(=O)C1=CN(Cc2cccs2)C=C(C(=O)OC)C1c1cccc(Cl)c1	11.7%
Cc1ncc(C(=O)O)c(C(=O)O)c1N	-18.8%
CC1(C)CC(=O)C2=C(C1)c1c(ccc3ccccc13)NC2c1ccco1 (stereo not drawn)	-27.1%
OCCN1CCN(CCCN2c3ccccc3Sc3ccc(Cl)cc32)CC1	73.4% (active)
COc1cc(CC(=O)NCCc2ccc(S(N)(=O)=O)cc2)cc(OC)c1OC	-2.62%
C#CCN1C(=O)C(O)(c2c(C)[nH]c3ccccc23)c2ccccc21 (stereo not drawn)	-11.1%
COc1ccc(C2CC(c3ccc([N+](=O)[O-])cc3)=NN2C(=O)c2ccccc2)cc1OC (stereo not drawn)	-4.95%
CSc1cccc(NC(=O)/C=C/c2ccccc2)c1	5.27%
COc1cccc(N2C(=O)CC(c3c[nH]c4ccccc34)C2=O)c1 (stereo not drawn)	-22.5%
